We go through 7 molecules from PubChem BioAssay (Tox21).

Where “and” joins values, the source holds several entries; their conditions need not be identical. Identical values can stand only once. Results filed as inconclusive are left out. Some compounds were tested as several samples or in several runs, with calls that do not always agree. Calls of active or inactive are those of the source. Unless noted, calls follow the shape of the full dose curve.

A short description of experiment [1]: Nuclear factor erythroid 2-related factor 2/antioxidant responsive element (Nrf2/ARE) small molecule agonists: qHTS cell viability counter screen in human keratinocytes (AID 1919968; active = well fitted curve in the direction sought with a large enough effect in the repeat runs; an effect the other way counts as inactive or inconclusive; also: nearly all actives have a fitted effect of over 55% in size). In a few lines:
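CellTiter-Fluor fluorescence, read 1 h after reagent, gave viability in the same wells as the ARE-luciferase assay. KeratinoSens cells (1,500/well) had 23 h compound exposure at 37 C/5% CO2 following 5 h plating.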
(In general: qHTS replaces the single test concentration by a dilution series.)

Experiment [2] is described as follows: Nuclear factor erythroid 2-related factor 2/antioxidant responsive element (Nrf2/ARE) small molecule agonists: luciferase reporter gene qHTS assay in human keratinocytes (AID 1919969). Also: nearly all actives have a fitted effect of over 35% in size. Also: potency is read from the fitted curve at half-maximal effect.
In experiment [3] the target is Gonadotropin-releasing hormone receptor (Homo sapiens) (UniProt P30968). As to the kind of experiment: Human gonadotropin-releasing hormone receptor (GnRHR) small molecule agonists, calcium flux assay in GnRHR-HEK293 cells (AID 1920063). Also: nearly all actives have a fitted effect of over 35% in size. Also: potency is read from the fitted curve at half-maximal effect. In a few lines: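 Agonist mode: compounds at 15 concentrations, in triplicate, went onto calcium dye-loaded GnRHR-HEK293 cells. Intracellular calcium was then followed as 480/540 nm fluorescence at 1 s intervals over 3 min.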
(Calcium assays in cells follow changes in intracellular calcium, usually with a dye or a luminescent sensor.)

Experiment [4] has as its target KiSS-1 receptor (Homo sapiens) (UniProt Q969F8). As to the kind of experiment: Human kisspeptin (KISS1R) small molecule agonists, calcium flux assay in KISS1R-HEK293 cells (AID 1920064; active = well fitted curve in the direction sought with a large enough effect in the repeat runs; an effect the other way counts as inactive or inconclusive; also: potency is read from the fitted curve at half-maximal effect). An outline of the steps: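 Agonist mode: intracellular calcium rise tracked at 1 s intervals over 3 min (480/540 nm) immediately after compound addition to dye-loaded KISS1R-HEK293 stable cells. Each compound tested at 15 concentrations in triplicate.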

A short description of experiment [5]: G protein-coupled receptor (GPCR) small molecule agonists, calcium flux assay: HEK293 wild type cell line counter screen (AID 1920065). Also: potency is read from the fitted curve at half-maximal effect. An outline of the steps: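 Calcium flux counter screen: compound added in agonist mode at 15 concentrations in triplicate to dye-loaded parental HEK293 cells. Fluorescence (480/540) read kinetically for 3 min; ATP served as positive control.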

Experiment [6] in a line: p53 small molecule agonists, cell-based qHTS assay with human liver microsomes: qHTS cell viability counter screen (AID 1963579). Also: nearly all actives have a fitted effect of over 45% in size. An outline of the steps: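 Viability of p53RE-bla cells is measured as CellTiter-Glo luminescence following a 16 h, 37 C incubation with compound, liver microsomes from human donors and NADPH.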
The nature of experiment [7]: p53 small molecule agonists, cell-based qHTS assay with rat liver microsomes: qHTS cell viability counter screen (AID 1963580). Also: nearly all actives have a fitted effect of over 45% in size. An outline of the steps:
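Rat liver microsome (0.5 mg/mL final) and NADPH (0.5 mg/mL final) co-incubation with compounds for 16 h at 37 C on HCT-116 p53RE-bla cells; cytotoxicity taken from intracellular ATP luminescence.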

Experiment [8] is described as follows: p53 small molecule agonists, cell-based qHTS assay: qHTS cell viability counter screen (AID 1963581). Also: nearly all actives have a fitted effect of over 45% in size. An outline of the steps: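 Counter screen read by CellTiter-Glo luminescence (ATP content, 30 min at room temperature), run in the same wells as the beta-lactamase reporter read. HCT-116 p53RE-bla cells saw compounds for 16 h at 37 C.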
The nature of experiment [9]: p53 small molecule agonists, cell-based qHTS assay (AID 1963582; active = well fitted activation curve with a large enough effect in the signal ratio in the repeat runs, not every such curve was filed as active; the % refers to the signal ratio). In a few lines:
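Read-out is beta-lactamase FRET fluorescence after 2 h at room temperature with LiveBLAzer B/G substrate. p53 response element-bla cells were treated 16 h at 37 C with compounds in DMSO, added 5 h after seeding.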

For experiment [10], the target named is 5-hydroxytryptamine receptor 2A (Homo sapiens) (UniProt P28223). Nature of the experiment: 5-hydroxytryptamine receptor 2A (HTR2A) small molecule agonists, cell-based qHTS assay (AID 1963587). Also: nearly all actives have a fitted effect of over 30% in size. Also: potency is read from the fitted curve at half-maximal effect. An outline of the steps: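 Kinetic calcium-flux fluorescence (2 min, 1 sec intervals) after compound addition in agonist mode. HTR2A-CHO cells were cultured 18 h, then dye-loaded 1 h at 37 C.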

Experiment [11] has as its target Muscarinic acetylcholine receptor M1 (Homo sapiens) (UniProt P11229). As to the kind of experiment: Cholinergic receptor muscarinic 1 (CHRM1) small molecule antagonists, cell-based qHTS assay (AID 1963588). Also: nearly all actives have a fitted effect of over 40% in size. In a few lines:
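Compounds were tested at 15 concentrations in three independent runs. Dye-loaded CHRM1-CHO cells were exposed 5 min at room temperature before stimulation by acetylcholine added at 50nM. Intracellular calcium was read kinetically on FDSS for 3 min.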

The target is the same in experiment [12]. As to the kind of experiment: Cholinergic receptor muscarinic 1 (CHRM1) small molecule agonists, cell-based qHTS assay (AID 1963589). Also: nearly all actives have a fitted effect of over 35% in size. In a few lines:
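Agonist-mode calcium-flux screen: compounds at 15 concentrations, three independent runs, were pin-transferred onto dye-loaded human CHRM1-CHO cells. Fluorescence was then recorded kinetically every second over minutes.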

Experiment [13] can be described thus: cAMP Responsive Elements (CRE) small molecule agonists, cell-based qHTS assay (AID 1963590). In a few lines:
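Agonist mode: compound added to CRE-bla HEK 293T cells (2,000/well, 18 h after plating) for 3 h at 37 C/5% CO2. Reporter activity detected via FRET beta-lactamase substrate, 2 h room-temperature loading.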

Experiment [14] in a line: cAMP Responsive Elements (CRE) small molecule antagonists, cell-based qHTS assay (AID 1963591; active = well fitted inhibition curve with a large enough effect in the signal ratio in the repeat runs, not every such curve was filed as active; the % refers to the signal ratio). In a few lines:
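Antagonist mode: compounds are added alongside the adenylyl cyclase activator NKH477 (0.25 uM final) to CRE-bla HEK293T cells for 3 h. LiveBLAzer FRET substrate, 2 h at room temperature, reports bla expression.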

In experiment [15] the target is Beta-2 adrenergic receptor (Homo sapiens) (UniProt P07550). Nature of the experiment: Adrenergic beta2 receptor (ADRB2) small molecule antagonists, cell-based qHTS assay (AID 1963592). Also: series mostly up to about 92 µM; nearly all actives have a fitted effect of over 50% in size. An outline of the steps:
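Assay format: CHO-ADRB2 cells, 18-20hr seeding at 37C/5% CO2, then compound plus 1nM isoproterenol agonist mix for 0.5hr RT. Homogeneous time-resolved fluorescence cAMP detection after 1hr, expressed as 665/615 nm ratio.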

The target is the same in experiment [16]. Nature of the experiment: Adrenergic beta2 receptor (ADRB2) small molecule agonists, cell-based qHTS assay (AID 1963593).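 Also: CHO cells stably overexpressing human ADRB2.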 An outline of the steps:
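CHO cells stably over-expressing ADRB2 were plated overnight at 37C, then dosed with compounds plus a stimulation mix containing 100uM IBMX and 25uM Ro-20-1724 for 0.5hr at room temperature. cAMP was measured by HTRF competition, 1hr.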

Experiment [17] concerns the target D(2) dopamine receptor (Homo sapiens) (UniProt P14416). As to the kind of experiment: Dopamine D2 receptor (DRD2) small molecule agonists, cell-based qHTS assay (AID 1963594). Also: nearly all actives have a fitted effect of over 35% in size. An outline of the steps:
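cAMP accumulation in DRD2-HEK293 cells measured by HTRF after 1 h detection; compounds added 10 min before NKH477 (200nM […]) forskolin-analogue stimulation, 30 min at room temperature, with Ro20-1724 present at 0.1 mM final.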

The target is the same in experiment [18]. Nature of the experiment: Dopamine D2 receptor (DRD2) small molecule antagonists, cell-based qHTS assay (AID 1963595; active = well fitted inhibition curve with a large enough effect in the signal ratio in the repeat runs, with a control signal flat; the % refers to the signal ratio). An outline of the steps:
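Antagonist mode in DRD2-HEK293 cells: after compound addition with 0.1 mM Ro20-1724, cells received quinpirole (12 nM) and NKH477 (200 nM) for 30 min at room temperature; HTRF cAMP read after 1 h detection.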

Experiment [19] is described as follows: p53 small molecule agonists, cell-based qHTS assay with rat liver microsomes (AID 1963578). An outline of the steps: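 Quantitative HTS of the Tox21 10K library: p53RE-bla cells, rat liver microsomes plus NADPH at 0.5 mg/mL final each, 16 h at 37 C, beta-lactamase fluorescence detection.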
Experiment [20] addresses 5-hydroxytryptamine receptor 2A (Homo sapiens) (UniProt P28223). As to the kind of experiment: 5-hydroxytryptamine receptor 2A (HTR2A) small molecule antagonists, cell-based qHTS assay (AID 1963586). Also: nearly all actives have a fitted effect of over 45% in size. In a few lines:
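CHO cells stably expressing human HTR2A were plated for 18 h at 37 C, then loaded with calcium dye for 1 h. Compounds were preincubated 5 min at room temperature before DOI (4 nM solution) was added. Kinetic fluorescence was read for 3 min.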

Sequence of D(2) dopamine receptor (Homo sapiens) (P14416 whole entry, looked up): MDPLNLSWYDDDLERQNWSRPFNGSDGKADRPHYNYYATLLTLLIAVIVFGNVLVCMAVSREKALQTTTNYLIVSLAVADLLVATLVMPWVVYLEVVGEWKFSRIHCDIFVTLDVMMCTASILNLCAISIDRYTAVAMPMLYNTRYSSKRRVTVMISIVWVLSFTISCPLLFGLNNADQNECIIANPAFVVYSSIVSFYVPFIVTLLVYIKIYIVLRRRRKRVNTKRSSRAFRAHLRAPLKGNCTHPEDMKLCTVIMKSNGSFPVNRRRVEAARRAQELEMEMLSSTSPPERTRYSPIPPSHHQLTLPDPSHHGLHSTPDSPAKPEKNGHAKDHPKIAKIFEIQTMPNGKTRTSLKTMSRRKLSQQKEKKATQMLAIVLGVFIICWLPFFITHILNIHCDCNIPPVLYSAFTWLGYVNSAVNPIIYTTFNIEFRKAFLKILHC
Sequence of Muscarinic acetylcholine receptor M1 (Homo sapiens) (P11229 whole entry, looked up): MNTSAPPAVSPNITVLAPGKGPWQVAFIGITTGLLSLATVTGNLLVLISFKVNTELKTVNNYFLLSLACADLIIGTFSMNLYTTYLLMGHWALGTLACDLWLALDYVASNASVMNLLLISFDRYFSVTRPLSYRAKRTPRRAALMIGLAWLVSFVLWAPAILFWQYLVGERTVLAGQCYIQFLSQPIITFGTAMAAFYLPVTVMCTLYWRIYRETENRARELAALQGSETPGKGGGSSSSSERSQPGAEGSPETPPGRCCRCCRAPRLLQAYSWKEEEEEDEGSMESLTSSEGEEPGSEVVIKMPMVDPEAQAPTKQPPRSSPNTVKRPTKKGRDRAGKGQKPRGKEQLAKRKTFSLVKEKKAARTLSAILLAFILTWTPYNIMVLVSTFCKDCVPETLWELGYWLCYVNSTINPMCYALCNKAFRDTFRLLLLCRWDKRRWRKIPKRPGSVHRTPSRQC
Sequence of Beta-2 adrenergic receptor (Homo sapiens) (P07550 whole entry, looked up): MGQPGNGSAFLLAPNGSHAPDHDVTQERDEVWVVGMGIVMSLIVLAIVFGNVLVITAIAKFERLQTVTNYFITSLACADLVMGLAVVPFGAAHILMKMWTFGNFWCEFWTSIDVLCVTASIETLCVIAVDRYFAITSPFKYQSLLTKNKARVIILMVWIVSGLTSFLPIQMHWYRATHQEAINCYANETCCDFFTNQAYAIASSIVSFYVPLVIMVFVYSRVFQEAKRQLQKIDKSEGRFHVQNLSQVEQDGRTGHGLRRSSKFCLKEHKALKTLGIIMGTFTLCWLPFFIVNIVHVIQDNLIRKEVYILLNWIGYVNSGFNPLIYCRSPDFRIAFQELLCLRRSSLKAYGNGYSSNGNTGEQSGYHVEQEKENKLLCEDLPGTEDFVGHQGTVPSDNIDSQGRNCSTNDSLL
Sequence of KiSS-1 receptor (Homo sapiens) (Q969F8 whole entry, looked up): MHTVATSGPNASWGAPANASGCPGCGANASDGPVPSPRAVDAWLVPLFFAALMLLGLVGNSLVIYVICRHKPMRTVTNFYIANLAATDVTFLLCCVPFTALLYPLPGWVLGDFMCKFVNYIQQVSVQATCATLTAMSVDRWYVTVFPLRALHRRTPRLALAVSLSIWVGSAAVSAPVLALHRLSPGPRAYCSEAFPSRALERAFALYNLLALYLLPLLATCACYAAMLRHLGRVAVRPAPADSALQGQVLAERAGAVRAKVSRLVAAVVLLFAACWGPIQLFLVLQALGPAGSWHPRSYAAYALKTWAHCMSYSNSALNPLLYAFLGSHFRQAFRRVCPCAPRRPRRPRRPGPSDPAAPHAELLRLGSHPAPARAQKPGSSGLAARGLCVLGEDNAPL
Sequence of Gonadotropin-releasing hormone receptor (Homo sapiens) (P30968 whole entry, looked up): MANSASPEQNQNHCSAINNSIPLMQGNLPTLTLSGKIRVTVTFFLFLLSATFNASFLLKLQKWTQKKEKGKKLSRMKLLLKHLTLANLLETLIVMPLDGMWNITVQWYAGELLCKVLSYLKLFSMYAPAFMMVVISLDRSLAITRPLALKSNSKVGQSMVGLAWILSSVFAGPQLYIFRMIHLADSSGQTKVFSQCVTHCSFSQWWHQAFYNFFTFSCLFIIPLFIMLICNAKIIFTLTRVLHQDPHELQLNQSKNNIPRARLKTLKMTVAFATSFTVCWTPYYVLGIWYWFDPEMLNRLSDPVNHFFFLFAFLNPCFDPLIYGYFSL
Sequence of 5-hydroxytryptamine receptor 2A (Homo sapiens) (P28223 whole entry, looked up): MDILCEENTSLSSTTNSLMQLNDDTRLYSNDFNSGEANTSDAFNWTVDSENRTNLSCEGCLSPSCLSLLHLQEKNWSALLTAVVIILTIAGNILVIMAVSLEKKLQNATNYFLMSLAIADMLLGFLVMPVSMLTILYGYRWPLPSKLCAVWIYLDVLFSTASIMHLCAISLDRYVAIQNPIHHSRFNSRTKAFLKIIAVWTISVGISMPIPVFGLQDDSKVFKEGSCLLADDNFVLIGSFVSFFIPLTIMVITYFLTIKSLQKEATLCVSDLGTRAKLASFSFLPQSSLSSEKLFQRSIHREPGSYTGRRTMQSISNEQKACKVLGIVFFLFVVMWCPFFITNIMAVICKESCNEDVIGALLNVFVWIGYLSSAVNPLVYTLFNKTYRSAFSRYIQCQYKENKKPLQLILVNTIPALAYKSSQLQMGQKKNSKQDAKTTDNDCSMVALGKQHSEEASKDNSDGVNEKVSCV

Take `CC(CO)c1ccccc1` (stereo unspecified): the Potency entry in experiment [1], in experiment [2], in experiment [3], in experiment [4], in experiment [5] and in [6] was “inactive” in each case. The Potency entry in experiment [7], in [8], in experiment [9], in experiment [10], in [11] and in experiment [12] was “inactive” throughout. Moreover, the Potency result in experiment [13], in experiment [14], in [15], in experiment [16], in [17] and in experiment [18] was “inactive” in each case.
For the molecule `O=C(O)c1cc(=O)c2c(OCC(O)COc3cccc4oc(C(=O)O)cc(=O)c34)cccc2o1`, the Potency result in experiment [1], in experiment [2], in experiment [3], in experiment [4], in [5] and in experiment [6] was “inactive” each time. For the same molecule, the Potency result in [7], in experiment [8], in experiment [9], in experiment [13], in experiment [14] and in experiment [15] was “inactive” throughout. Besides, the Potency result in experiment [16] and in experiment [17] was “inactive” in each case.
On to `CN(C)C(=O)Oc1ccc[n+](C)c1`, for which the Potency result in experiment [1], in experiment [2], in experiment [3], in [4], in experiment [5] and in [19] was “inactive” in each case. The Potency result in experiment [6], in [9], in experiment [20], in [10], in [11] and in experiment [12] was “inactive” each time. For the same molecule, the Potency entry in experiment [13], in [15], in experiment [16] and in experiment [17] was “inactive” in each case.
As for `O=C(Oc1ccccc1)c1ccccc1`, the Potency result in [1], in [2], in experiment [3], in [4], in [5] and in experiment [6] was “inactive” each time. Besides, the Potency entry in experiment [7], in [8], in experiment [20], in experiment [11], in experiment [12] and in experiment [13] was “inactive” in each case. The Potency entry in [14], in experiment [15], in experiment [16], in experiment [17] and in [18] was “inactive” throughout. Moreover, the Potency in [10] is 55 µM (active) and inactive.
As for `C1COC1`, the Potency entry in experiment [1], in experiment [2], in [3], in experiment [4], in [5] and in [19] was “inactive” in each case. For the same molecule, the Potency result in experiment [6], in experiment [8], in [9], in experiment [20], in experiment [10] and in [11] was “inactive” in each case. For the same molecule, the Potency entry in experiment [13], in [15], in experiment [16], in experiment [17] and in [18] was “inactive” each time.
As to `NC(=Nc1ccccc1)Nc1ccccc1`, the Potency entry in [1], in experiment [19], in experiment [6], in experiment [13], in [14] and in experiment [15] was “inactive” throughout. For the same molecule, the Potency result in experiment [17] and in experiment [18] was “inactive” each time. For the same molecule, the Potency in experiment [2] was 19.3 µM (active) and inactive; in experiment [3], 5.49 µM (active) and 15.1 µM (active); in experiment [4], 21.4 µM (active) and 23.9 µM (active); in [5], 15.5 µM (active).
`O=S(=O)(Oc1ccc(Cl)cc1Cl)c1ccccc1`: the Potency result in [1], in experiment [3], in [4], in [5], in experiment [6] and in experiment [7] was “inactive” each time. Moreover, the Potency entry in experiment [8], in experiment [20], in [10], in [11], in [12] and in experiment [13] was “inactive” throughout. Also, the Potency result in experiment [14], in experiment [15] and in experiment [17] was “inactive” each time. Also, the Potency in experiment [2] is 69.8 µM (active).
